Compound activity (PubChem)
Exocytosis inh: LAMP-1 surface exposure blockers, TALL-104 cells – cell-based, flow cytometry, MLPCN library, primary screen | TALL-104 LAMP-1 surface exposure; cells stimulated with thapsigargin and PMA | inhibition, % at 10 µM | actives 0.66% (n = 360,000) | AID 651702, 2012;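 active means inhibition above about 55%, limit read from the data; inconclusive means no clear call, values can overlap the other calls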
ABCB6 inh 2: ABCB6 transporter inhibitors, primary screen, K562-ABCB6 cells, flow cytometry, MLPCN library; ATP-binding cassette sub-family B member 6 (Homo sapiens), Q9NP58; K562-ABCB6 porphyrin accumulation, 1 h; hits give low values; fluorescence ratio to DMSO, % at 10 µM; actives 0.19% (n = 360,000); AID 602162, 2011;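 active means fluorescence ratio to DMSO below 75%, the collection mean minus 3 SD; inconclusive means too few cells collected in the well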;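 further: signal is porphyrin accumulated inside mitochondria; 100% equals median channel fluorescence of DMSO control wells; lower ratio means ABCB6 inhibition with less porphyrin fluorescence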
Target sequence (Q9NP58 whole entry, looked up): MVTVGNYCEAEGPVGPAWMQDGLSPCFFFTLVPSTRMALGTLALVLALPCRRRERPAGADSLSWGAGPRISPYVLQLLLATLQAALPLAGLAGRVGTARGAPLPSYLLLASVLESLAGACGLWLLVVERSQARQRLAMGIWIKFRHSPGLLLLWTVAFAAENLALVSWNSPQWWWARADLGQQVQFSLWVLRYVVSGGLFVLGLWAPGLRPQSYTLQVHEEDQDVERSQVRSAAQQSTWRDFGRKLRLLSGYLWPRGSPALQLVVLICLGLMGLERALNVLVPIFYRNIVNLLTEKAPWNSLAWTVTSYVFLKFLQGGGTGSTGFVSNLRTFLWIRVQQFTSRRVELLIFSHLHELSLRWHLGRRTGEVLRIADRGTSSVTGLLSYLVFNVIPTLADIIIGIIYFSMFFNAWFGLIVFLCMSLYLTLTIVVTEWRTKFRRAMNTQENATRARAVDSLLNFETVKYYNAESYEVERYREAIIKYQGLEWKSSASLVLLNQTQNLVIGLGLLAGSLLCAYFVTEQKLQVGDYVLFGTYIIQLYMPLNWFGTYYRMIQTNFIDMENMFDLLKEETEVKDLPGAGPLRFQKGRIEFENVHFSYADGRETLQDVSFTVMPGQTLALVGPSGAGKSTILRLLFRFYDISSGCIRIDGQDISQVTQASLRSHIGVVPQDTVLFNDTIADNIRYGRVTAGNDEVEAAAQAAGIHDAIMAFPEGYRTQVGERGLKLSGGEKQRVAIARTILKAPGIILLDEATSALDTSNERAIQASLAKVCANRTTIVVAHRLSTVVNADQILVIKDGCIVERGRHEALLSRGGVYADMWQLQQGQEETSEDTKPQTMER
Myeloid diff MLP: induction of myeloid progenitor differentiation, primary screen, cell-based, flow cytometry, MLPCN library; calls only at 10 µM; AID 624256, 2012; ER-HoxA9 myeloid progenitors, lysozyme-GFP differentiation; actives 1% (n = 360,000);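 active means normalized GFP-positive differentiation at or above the plate's own cutoff, the solvent-only control mean plus 3 SD; inconclusive means no clear call, values can overlap the other calls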;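 further: cells exposed to compound for four days before flow analysis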
Numbers without * were called inactive; i = inactive; ? = inconclusive; · = not tested or not shown; + = active, no number. The list is not random: actives were taken first. Their share in the collection is about 1.8%.

SMILES | Exocytosis inh | ABCB6 inh 2 | Myeloid diff MLP
CCOC(=O)/C(=C\c1ccc(C)cc1)NC(=O)c1ccccc1 | -1.3 | 70.0* | i
COc1cccc(C(=O)N2CCCC(c3nc(-c4cccs4)no3)C2)c1 (centres undefined) | -3.0 | 89.0 | i
COCCCNC(=O)CC1C[C@H](C(=O)N2CCCCC2)[C@@]2(C)c3[nH]c4ccc(OC)cc4c3CCN2C1=O (some centres undefined) | -1.2 | 98.0 | i
CCNC(=O)C1CCCN(C(=O)c2ccc(C#N)cc2)CC1 (centres undefined) | 0.2 | 99.0 | i
Cc1cc(C)c2c(=O)n(CC(=O)Nc3cccc(Cl)c3C)sc2n1 | 65.2* | 91.0 | i
CC(C)n1cnc2c(Nc3cccc(Cl)c3)nc(NCCCO)nc21 | 8.6 | 95.0 | +
O=c1c2ccccc2sn1-c1ccc(F)cc1 | 7.6 | 94.0 | ?
O=C(CN(Cc1ccc(Br)cc1)S(=O)(=O)c1ccccc1)NCc1cccnc1 | 3.0 | 95.0 | i
Clc1ccc(N=c2ssnc2Cl)cc1 | 82.4* | 95.0 | i
CCN(CC)S(=O)(=O)c1ccc(Cl)c(C(=O)OC)c1 | -0.6 | 98.0 | +
O=C(Nc1ccc([N+](=O)[O-])cn1)C1CC2CCC1C2 (centres undefined) | 0.0 | 103.0 | i
N#C/C(=C/N1CCOCC1)c1ccccc1 | -2.9 | 102.0 | i
O=[N+]([O-])c1ccc(N/N=C\c2cccn2-c2ccccc2)nc1 | 56.9* | 163.0 | i
CCOc1ncccc1C(=O)OCC(=O)N(CC(C)C)C1CCS(=O)(=O)C1 (centres undefined) | 1.1 | 93.0 | i
COc1ccc(OC)c(NC(=O)C2(C)CCN2C(=O)C2(c3ccccc3)CCCC2)c1 (centres undefined) | -3.3 | 92.0 | i
COC(=O)c1c(NC(=O)C2Cc3ccccc3C(=O)O2)sc2c1CCCC2 (centres undefined) | -4.2 | 95.0 | i
COc1ccc(-n2nc(C(=O)NCC(=O)NC(C)C)c3ccccc3c2=O)cc1 | -3.7 | 108.0 | +
CCOc1ccc(-c2nc(N)nc(C)c2-c2ccc(Cl)cc2)c(O)c1 | 3.8 | 97.0 | i
O=c1[nH]c(=S)[nH]c2nc(-c3cccs3)cc(C(F)(F)F)c12 | 3.1 | 103.0 | i
COc1cccc(/C=N/NC(=O)c2c(-c3ccccc3)noc2C)c1OC | 1.1 | 103.0 | i
Cc1csc(SCc2nnc(-c3ccc(Cl)cc3)o2)n1 | -2.5 | 95.0 | i
Cc1ccccc1C(=O)Nc1c(C(=O)N(CCN(C)C)Cc2ccco2)oc2ccccc12 | 8.9 | 98.0 | i
COCCN1C(=O)/C(=C/c2ccc(N3CCCC3)cc2)SC1=S | 3.1 | i | +
CC(NC(=O)CNC(=O)c1ccccc1Br)c1cccs1 (centres undefined) | 0.5 | 101.0 | i
COCCNC(=S)N1CCC(NC(=O)c2ccco2)CC1 | -3.6 | 93.0 | i
SMILES | Exocytosis inh | ABCB6 inh 2 | Myeloid diff MLP
CC(=O)Nc1cccc(NS(=O)(=O)c2cc3c4c(c2)CCN4C(=O)CC3)c1 | 0.1 | 101.0 | i
CN1CCN(C(=O)CCCN2C(=O)/C(=C/c3ccccc3)SC2=S)CC1 | 60.8* | 94.0 | i
CNc1ccc(Br)cc(C(=O)/C=C/c2cccc(Cl)c2Cl)c1=O | 98.2* | 261.0 | i
O=C(CC1SC2=NCCN2C1=O)Nc1ccc(Cl)cc1 (centres undefined) | -0.9 | 98.0 | i
COC(=O)CN1C(=O)N/C(=C/c2ccc(C)o2)C1=O | 5.5 | 97.0 | ·
CSc1ccc(S(=O)(=O)N2CCC(C(=O)Nc3ccc(C(N)=O)cc3)CC2)cc1 | -4.4 | 95.0 | i
Cn1nccc1NC(=O)COCC(=O)O | 0.3 | 96.0 | i
CC1(C)CC2(C)CC(=O)C1C(C(=O)O)C2C(=O)O (centres undefined) | 4.5 | 99.0 | i
CCOc1ccc2nc(NC(=O)CSc3nc4c(c(=O)n(C)c(=O)n4C)n3C(C)C)sc2c1 | 0.2 | 94.0 | i
CC(NC(=O)Nc1ccccc1O)(C(F)(F)F)C(F)(F)F | 1.1 | 103.0 | +
Cc1nc(-c2ccccc2)sc1-c1ccn[nH]1 | -0.8 | 92.0 | i
CCOC(=O)c1cc(N)cc([N+](=O)[O-])c1 | 4.9 | 104.0 | i
COC(=O)[C@]1(Cc2ccccc2)N[C@H](CN(C)S(=O)(=O)c2ccc(C(C)(C)C)cc2)[C@@H]2C(=O)N(Cc3ccccc3)C(=O)[C@@H]21 | 0.7 | 97.0 | i
COc1ccc(Cn2cc(CN3CC(N4CCN(C5CCN(C)CC5)CC4)CS3(=O)=O)nn2)cc1 (centres undefined) | 5.0 | 99.0 | i
CCCNC(=O)c1ccc(N2CCC3(CC2)CC(c2ccccc2)=NO3)c(NC(=O)c2ccccc2)c1 | -2.9 | 81.0 | +
COCc1ccc(-c2ccc3c(c2)c(C#Cc2ccsc2)c(-c2cc(OC)cc(OC)c2)n3C)cc1 | 18.7 | 106.0 | i
Cc1ccc(-c2cn(-c3ccc(SC(F)F)cc3)c3[n+]2CCC3)cc1 | 0.6 | 94.0 | +
CCOC(=O)C1CCN(S(=O)(=O)c2ccc(C(C)(C)C)cc2)CC1 | -3.6 | 103.0 | i
COC(=O)c1c(N)n(-c2ccc(NC(C)=O)cc2)c2nc3ccccc3nc12 | 1.3 | 98.0 | +
CCc1ccc2c(c1)cc(CN(C(=S)Nc1ccccc1)C1CC1)c1nnnn12 | -2.7 | 98.0 | i
COc1ccc(OCC(O)CN2C(=O)c3ccccc3C2=O)cc1 (centres undefined) | 0.2 | i | +
COc1ccccc1OC(C)C(=O)Nc1nc(-c2ccc(S(=O)(=O)N3CCOCC3)cc2)cs1 (centres undefined) | 2.9 | 82.0 | i
Cc1cc(/C=N/n2cnnc2)c(C)n1-c1ccc(Cl)cc1 | 0.6 | 95.0 | i
N#C/C(=C/c1ccc(N2CCOCC2)o1)c1ccc(Cl)cc1 | 81.6* | 226.0 | i
CCn1cc(C(=O)NCC(OC)OC)c(=O)c2cc(S(=O)(=O)N3CCC(C)CC3)ccc21 | 6.3 | 102.0 | +
SMILES | Exocytosis inh | ABCB6 inh 2 | Myeloid diff MLP
CCCCOP(=O)(OCCCC)C(Nc1ccccc1)c1ccc2c(c1)OCO2 (centres undefined) | 0.0 | 86.0 | i
FC(F)Sc1ccc(-n2cc(-c3ccc(Cl)cc3)[n+]3c2CCC3)cc1 | -3.0 | 100.0 | i
CCOC(=O)[C@H]1[C@H]2COc3ccc(Br)cc3[C@H]2N2C(=O)CN(CCc3c[nH]c4ccccc34)C(=O)[C@@]12C | -5.7 | 98.0 | i
Cc1cc(C)c(C(=O)COC(=O)c2cc([N+](=O)[O-])ccc2NCCO)cc1C | -1.7 | 97.0 | i
CN1C(=O)C(c2cn(C)c3ccccc23)(c2cn(C)c3ccccc23)c2cc(Br)ccc21 | 3.7 | · | i
COc1cccc(CNc2ccccc2O)c1OCc1ccccc1F | 2.2 | 108.0 | +
COCCCNC(=O)CCn1c(=O)c2ccccc2n(CC(=O)Nc2c(C)cccc2C)c1=O | -0.8 | 89.0 | i
CCOC(=O)[C@]12CCC=C1N(Cc1ccc3c(c1)OCO3)C(=O)[C@H](CC(=O)NCCCOC)C2 | -7.4 | 96.0 | i
CCCCNC(=O)c1onc(CSc2ccc(Cl)cc2)c1C(=O)NCCCC | 70.4* | 96.0 | i
Cc1nc(Nc2ccc(S(=O)(=O)N3CCCCC3C)cc2)c2nnn(Cc3ccccc3)c2n1 (centres undefined) | -1.8 | 94.0 | +
